# Out of some 5,500 compounds screened, about 2,000 (36%) were called active. Not shown: some 18% with an inconclusive outcome. The list shows a part of the results. A number with no mark means an inactive call. No stated cut-off is given here; in the data, active means normalized growth mostly below about 0.91 (no sharp cut-off); inconclusive means no clear call, values can overlap the other calls; inactive means mostly above about 0.92.
# Test: chemical genetic growth profiling, strain panel (AID 1159580);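 further: tested at 20 µM; growth read once vehicle control cultures reached saturation at 30 °C; 1 = growth at the plate median or of vehicle wells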
# Conditions: S. cerevisiae deletion strains, growth OD
# [1] = locus YAL021C, strain ccr4, stronger effect = lower value
# [2] = locus YAL026C, strain drs2, stronger effect = lower value
# [3] = locus YAL030W, strain snc1, stronger effect = lower value
# [4] = locus YBL061C, strain skt5, stronger effect = lower value
# [5] = locus YBR009C, strain hhf1, stronger effect = lower value
# [6] = locus YBR023C, strain chs3, stronger effect = lower value
# [7] = locus YBR171W, strain sec66, stronger effect = lower value
# [8] = locus YBR231C, strain swc5, stronger effect = lower value
# [9] = locus YBR279W, strain paf1, stronger effect = lower value
# [10] = locus YCL011C, strain gbp2, stronger effect = lower value
# [11] = locus YCL016C, strain dcc1, stronger effect = lower value
# [12] = locus YCL061C, strain MRC1, stronger effect = lower value
# [13] = locus YCL069W, strain vba3, stronger effect = lower value
# [14] = locus YCR088W, strain abp1, stronger effect = lower value
# [15] = locus YDL005C, strain med2, stronger effect = lower value
# [16] = locus YDL040C, strain nat1, stronger effect = lower value
# [17] = locus YDR001C, strain nth1, stronger effect = lower value
# [18] = locus YDR069C, strain doa4, stronger effect = lower value
# [19] = locus YDR137W, strain rgp1, stronger effect = lower value
# [20] = locus YDR159W, strain sac3, stronger effect = lower value
# [21] = locus YDR297W, strain sur2, stronger effect = lower value
# [22] = locus YDR334W, strain swr1, stronger effect = lower value
# [23] = locus YDR335W, strain msn5, stronger effect = lower value
# [24] = locus YDR392W, strain spt3, stronger effect = lower value
# [25] = locus YEL003W, strain gim4, stronger effect = lower value
# [26] = locus YEL037C, strain rad23, stronger effect = lower value
# [27] = locus YEL061C, strain CIN8 (second series), stronger effect = lower value
# [28] = locus YER015W, strain faa2, stronger effect = lower value
# [29] = locus YER016W, strain bim1, stronger effect = lower value
# [30] = locus YER111C, strain swi4, stronger effect = lower value
# [31] = locus YER155C, strain BEM2 (second series), stronger effect = lower value
# [32] = locus YFR010W, strain ubp6, stronger effect = lower value
# [33] = locus YGL167C, strain pmr1, stronger effect = lower value
# [34] = locus YGL173C, strain kem1, stronger effect = lower value
# [35] = locus YGL227W, strain vid30, stronger effect = lower value
# [36] = locus YGL240W, strain doc1, stronger effect = lower value
# [37] = locus YGL253W, strain hxk2, stronger effect = lower value
# [38] = locus YHR013C, strain ard1, stronger effect = lower value
# [39] = locus YHR027C, strain rpn1, stronger effect = lower value
# [40] = locus YHR030C, strain SLT2, stronger effect = lower value
# [41] = locus YHR079C, strain IRE1, stronger effect = lower value
# [42] = locus YHR142W, strain chs7, stronger effect = lower value
# [43] = locus YJL092W, strain hpr5, stronger effect = lower value
# [44] = locus YJL095W, strain BCK1 (second series), stronger effect = lower value
# [45] = locus YJL095W, strain BCK1, stronger effect = lower value
# [46] = locus YJL115W, strain asf1, stronger effect = lower value
# [47] = locus YJL129C, strain trk1, stronger effect = lower value
# [48] = locus YJL154C, strain vps35, stronger effect = lower value
# [49] = locus YJL164C, strain tpk1, stronger effect = lower value
# [50] = locus YJL166W, strain qcr8, stronger effect = lower value
# [51] = locus YJL187C, strain SWE1, stronger effect = lower value
# [52] = locus YJR066W, strain TOR1, stronger effect = lower value
# [53] = locus YKL160W, strain elf1, stronger effect = lower value
# [54] = locus YKR026C, strain gcn3, stronger effect = lower value
# [55] = locus YKR091W, strain srl3, stronger effect = lower value
# [56] = locus YLL001W, strain dnm1, stronger effect = lower value
# [57] = locus YLL026W, stronger effect = lower value
# [58] = locus YLL041C, strain sdh2, stronger effect = lower value
# [59] = locus YLR027C, strain aat2, stronger effect = lower value
# [60] = locus YLR113W, strain HOG1, stronger effect = lower value
# [61] = locus YLR221C, strain rsa3, stronger effect = lower value
# [62] = locus YLR258W, strain gsy2, stronger effect = lower value
# [63] = locus YLR262C, strain YPT6 (second series), stronger effect = lower value
# [64] = locus YLR320W, strain mms22, stronger effect = lower value
# [65] = locus YLR342W, strain FKS1, stronger effect = lower value
# [66] = locus YLR357W, strain rsc2, stronger effect = lower value
# [67] = locus YLR370C, strain arc18, stronger effect = lower value
# [68] = locus YLR384C, strain iki3, stronger effect = lower value
# [69] = locus YML120C, strain ndi1, stronger effect = lower value
# [70] = locus YMR058W, strain fet3, stronger effect = lower value
# [71] = locus YMR125W, strain sto1, stronger effect = lower value
# [72] = locus YMR129W, stronger effect = lower value
# [73] = locus YMR205C, strain PFK2, stronger effect = lower value
# [74] = locus YMR231W, strain pep5, stronger effect = lower value
# [75] = locus YNL071W, strain lat1, stronger effect = lower value
# [76] = locus YNL183C, strain NPR1, stronger effect = lower value
# [77] = locus YNL209W, strain ssb2, stronger effect = lower value
# [78] = locus YNL248C, strain rpa49, stronger effect = lower value
# [79] = locus YNL322C, strain KRE1 (second series), stronger effect = lower value
# [80] = locus YNR049C, strain mso1, stronger effect = lower value
# [81] = locus YOR001W, strain rrp6, stronger effect = lower value
# [82] = locus YOR070C, strain gyp1, stronger effect = lower value
# [83] = locus YOR080W, strain dia2, stronger effect = lower value
# [84] = locus YOR083W, strain WHI5, stronger effect = lower value
# [85] = locus YOR106W, strain vam3, stronger effect = lower value
# [86] = locus YOR231W, strain MKK1, stronger effect = lower value
# [87] = locus YOR265W, strain rbl2, stronger effect = lower value
# [88] = locus YOR270C, strain vph1, stronger effect = lower value
# [89] = locus YOR290C, strain snf2, stronger effect = lower value
# [90] = locus YPL051W, strain arl3, stronger effect = lower value
# [91] = locus YPL078C, strain atp4, stronger effect = lower value
# [92] = locus YPL106C, strain sse1, stronger effect = lower value
# [93] = locus YPL240C, strain hsp82, stronger effect = lower value
# [94] = locus YPL256C, strain CLN2, stronger effect = lower value
smiles,measurement,setting,value
CC(C(=O)O)[C@H]1CCC2C3CC=C4C[C@@H](O)CC[C@]4(C)C3CC[C@@]21C (stereo partly drawn),normalized growth,[1],0.939
same,normalized growth,[2],0.627 (active)
same,normalized growth,[3],1.03
same,normalized growth,[4],1.03
same,normalized growth,[5],0.979
same,normalized growth,[6],1
same,normalized growth,[7],1.02
same,normalized growth,[8],1.04
same,normalized growth,[9],1.02
same,normalized growth,[10],1.03
same,normalized growth,[11],0.977
same,normalized growth,[12],1
same,normalized growth,[13],1.03
same,normalized growth,[14],1.04
same,normalized growth,[15],1.05
same,normalized growth,[16],1.04
same,normalized growth,[17],1.04
same,normalized growth,[18],0.988
same,normalized growth,[19],0.562 (active)
same,normalized growth,[20],1.04
same,normalized growth,"locus YDR195W, strain ref2",1.35 [resistant] (active)
same,normalized growth,[21],1.02
same,normalized growth,[22],1.05
same,normalized growth,[23],1.02
same,normalized growth,[24],0.733 (active)
same,normalized growth,[25],1.02
same,normalized growth,[26],1.03
same,normalized growth,[27],1.05
same,normalized growth,[28],1.01
same,normalized growth,[29],1.04
same,normalized growth,[30],1.02
same,normalized growth,[31],1.08
same,normalized growth,[32],0.953
same,normalized growth,[33],1.03
same,normalized growth,[34],0.981
same,normalized growth,[35],1.04
same,normalized growth,[36],1.03
same,normalized growth,[37],0.989
same,normalized growth,[38],1.04
same,normalized growth,[39],1.02
same,normalized growth,[40],1.04
same,normalized growth,[41],1.03
same,normalized growth,[42],0.967
same,normalized growth,[43],1.02
same,normalized growth,[44],1.03
same,normalized growth,[45],1.02
same,normalized growth,[46],1.04
same,normalized growth,[47],1.03
same,normalized growth,[48],1.04
same,normalized growth,[49],0.973
same,normalized growth,[50],0.97
same,normalized growth,[51],1.01
same,normalized growth,[52],0.98
same,normalized growth,[53],1
same,normalized growth,[54],1.04
same,normalized growth,[55],1.05
same,normalized growth,[56],1.01
same,normalized growth,[57],1.03
same,normalized growth,[58],1.03
same,normalized growth,[59],1.01
same,normalized growth,[60],1.06
same,normalized growth,[61],0.996
same,normalized growth,[62],1.02
same,normalized growth,[63],0.485 (active)
same,normalized growth,[64],0.919
same,normalized growth,[65],1.03
same,normalized growth,[66],1.1
same,normalized growth,[67],1.01
same,normalized growth,[68],1.04
same,normalized growth,[69],1.01
same,normalized growth,[70],1
same,normalized growth,[71],1.03
same,normalized growth,[72],1.03
same,normalized growth,[73],1.02
same,normalized growth,[74],1.02
same,normalized growth,[75],0.989
same,normalized growth,[76],0.971
same,normalized growth,[77],1.03
same,normalized growth,[78],0.963
same,normalized growth,[79],1.06
same,normalized growth,[80],1.05
same,normalized growth,[81],0.997
same,normalized growth,[82],0.962
same,normalized growth,[83],1.03
same,normalized growth,[84],0.983
same,normalized growth,[85],1.01
same,normalized growth,[86],1.06
same,normalized growth,[87],1.02
same,normalized growth,[88],0.961
same,normalized growth,[89],0.995
same,normalized growth,[90],0.963
same,normalized growth,[91],1
same,normalized growth,[92],1.26 [resistant] (active)
same,normalized growth,[93],1.04
same,normalized growth,[94],1.06
CC(=O)C1CCC2C3CC=C4CC(OS(=O)(=O)O)CC[C@]4(C)C3CC[C@]12C (stereo partly drawn),normalized growth,[40],0.973
same,normalized growth,[41],0.984
same,normalized growth,[45],0.953
same,normalized growth,[52],0.877
same,normalized growth,[60],1.03
same,normalized growth,[76],0.902
same,normalized growth,[86],0.977
same,normalized growth,[94],0.975
CC(=O)[C@H]1CCC2C3CC=C4C[C@@H](OC(=O)CCC(=O)O)CC[C@]4(C)C3CC[C@@]21C (stereo partly drawn),normalized growth,[1],0.975
same,normalized growth,[2],0.913
same,normalized growth,[3],0.969
same,normalized growth,[4],0.964
same,normalized growth,[5],0.899 (active)
same,normalized growth,[6],0.96
same,normalized growth,[7],0.898
same,normalized growth,[8],0.975
same,normalized growth,[9],0.961
same,normalized growth,[10],0.957
same,normalized growth,[11],0.965
same,normalized growth,[12],0.962
same,normalized growth,[13],0.983
same,normalized growth,[14],0.966
same,normalized growth,[15],0.941
same,normalized growth,[16],0.973
same,normalized growth,[17],0.971
same,normalized growth,[18],0.966
same,normalized growth,[19],0.556 (active)
same,normalized growth,[20],0.943
same,normalized growth,"locus YDR195W, strain ref2",1.03
same,normalized growth,[21],0.95
same,normalized growth,[22],0.989
same,normalized growth,[23],0.977
same,normalized growth,[24],0.466 (active)
same,normalized growth,[25],0.968
same,normalized growth,[26],0.972
same,normalized growth,[27],0.97
same,normalized growth,[28],0.985
same,normalized growth,[29],0.969
same,normalized growth,[30],0.953
same,normalized growth,[31],0.842 (active)
same,normalized growth,[32],0.966
same,normalized growth,[33],0.928
same,normalized growth,[34],0.898 (active)
same,normalized growth,[35],0.973
same,normalized growth,[36],0.939
same,normalized growth,[37],0.971
same,normalized growth,[38],0.941
same,normalized growth,[39],0.978
same,normalized growth,[40],0.997
same,normalized growth,[41],0.974
same,normalized growth,[42],0.932
same,normalized growth,[43],0.966
same,normalized growth,[44],0.971
same,normalized growth,[45],0.913
same,normalized growth,[46],0.99
same,normalized growth,[47],0.804 (active)
same,normalized growth,[48],0.988
same,normalized growth,[49],0.955
same,normalized growth,[50],0.929
same,normalized growth,[51],0.968
same,normalized growth,[52],0.942
same,normalized growth,[53],0.951
same,normalized growth,[54],0.962
same,normalized growth,[55],0.968
same,normalized growth,[56],0.948
same,normalized growth,[57],0.974
same,normalized growth,[58],0.985
same,normalized growth,[59],0.978
same,normalized growth,[60],0.855
same,normalized growth,[61],0.967
same,normalized growth,[62],0.956
same,normalized growth,[63],0.57 (active)
same,normalized growth,[64],0.796 (active)
same,normalized growth,[65],0.955
same,normalized growth,[66],0.989
same,normalized growth,[67],0.942
same,normalized growth,[68],0.97
same,normalized growth,[69],0.9 (active)
same,normalized growth,[70],0.963
same,normalized growth,[71],0.938
same,normalized growth,[72],0.968
same,normalized growth,[73],0.822 (active)
same,normalized growth,[74],0.975
same,normalized growth,[75],0.845 (active)
same,normalized growth,[76],0.927
same,normalized growth,[77],0.969
same,normalized growth,[78],0.988
same,normalized growth,[79],0.969
same,normalized growth,[80],0.973
same,normalized growth,[81],0.952
same,normalized growth,[82],0.959
same,normalized growth,[83],0.95
same,normalized growth,[84],0.974
same,normalized growth,[85],0.953
same,normalized growth,[86],0.961
same,normalized growth,[87],0.981
same,normalized growth,[88],0.91
same,normalized growth,[89],0.908
same,normalized growth,[90],0.973
same,normalized growth,[91],0.956
same,normalized growth,[92],1
same,normalized growth,[93],0.971
same,normalized growth,[94],0.991

# — PubChem BioAssay AID1159580 (chemical genetic matrix, 2015)
